For 13 molecules, inhibition results are on record in ChEMBL document CHEMBL1961873, “Compounds: GSK PKIS; Assays: Nanosyn kinase panel” (2012).

Assay [1] addresses Casein kinase I isoform gamma-2 (Homo sapiens) (UniProt P78368). Particulars: at 1 µM.
The target of assay [2] is Casein kinase I isoform gamma-3 (Homo sapiens) (UniProt Q9Y6M4). Particulars: at 0.1 µM.
Assay [3] shares this target. To be noted: at 1 µM.
For assay [4], the target named is Cyclin-dependent kinase 1 (Homo sapiens) (UniProt P06493). Particulars: at 0.1 µM.
Cyclin-dependent kinase 1 (Homo sapiens), sequence (P06493 whole entry, looked up): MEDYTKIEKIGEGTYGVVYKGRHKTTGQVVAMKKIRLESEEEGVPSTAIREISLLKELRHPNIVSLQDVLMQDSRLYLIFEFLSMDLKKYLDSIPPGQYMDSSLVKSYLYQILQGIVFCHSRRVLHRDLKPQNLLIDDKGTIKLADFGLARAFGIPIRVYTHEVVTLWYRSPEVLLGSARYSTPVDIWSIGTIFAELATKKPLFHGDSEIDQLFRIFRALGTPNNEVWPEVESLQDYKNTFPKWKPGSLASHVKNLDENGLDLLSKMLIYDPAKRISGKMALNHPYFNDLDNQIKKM
Assay [5] has the same target. Particulars: at 1 µM.
Assay [6] addresses Cyclin-dependent kinase 2 (Homo sapiens) (UniProt P24941). To be noted: at 0.1 µM.
For assay [7] the target is unchanged. Particulars: at 1 µM.
For assay [8] the target is unchanged. Particulars: at 0.1 µM. This is another data set of the same source.
The target is the same in assay [9]. Particulars: at 1 µM. The source holds these as a separate data set.
The target in assay [10] is T1, CDK3/Cyclin E (Homo sapiens) (UniProt P24864+Q00526). To be noted: at 0.1 µM.
T1 sequence (P24864 whole entry, looked up): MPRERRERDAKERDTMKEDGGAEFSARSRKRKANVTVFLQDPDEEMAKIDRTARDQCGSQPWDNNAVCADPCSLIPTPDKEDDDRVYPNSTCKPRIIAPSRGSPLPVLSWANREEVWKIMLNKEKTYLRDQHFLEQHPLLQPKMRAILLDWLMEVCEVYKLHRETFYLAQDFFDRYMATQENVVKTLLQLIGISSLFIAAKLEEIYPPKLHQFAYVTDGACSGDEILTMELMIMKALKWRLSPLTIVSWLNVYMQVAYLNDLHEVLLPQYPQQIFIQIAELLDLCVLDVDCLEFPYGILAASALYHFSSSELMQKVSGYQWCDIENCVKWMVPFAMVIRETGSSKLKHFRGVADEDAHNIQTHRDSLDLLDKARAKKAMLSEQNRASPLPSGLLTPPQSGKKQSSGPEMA
T1 sequence (Q00526 whole entry, looked up): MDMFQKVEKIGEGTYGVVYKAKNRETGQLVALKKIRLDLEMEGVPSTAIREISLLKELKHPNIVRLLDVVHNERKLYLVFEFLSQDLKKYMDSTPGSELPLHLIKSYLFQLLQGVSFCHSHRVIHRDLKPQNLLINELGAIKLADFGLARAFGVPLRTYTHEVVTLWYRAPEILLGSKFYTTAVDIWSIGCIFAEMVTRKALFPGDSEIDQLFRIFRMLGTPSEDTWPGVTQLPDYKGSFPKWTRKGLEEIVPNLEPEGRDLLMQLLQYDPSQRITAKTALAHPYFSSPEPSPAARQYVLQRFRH
The target in assay [11] is T1, CDK3/Cyclin E (Homo sapiens). Particulars: at 1 µM.
In assay [12] the target is Cyclin-dependent kinase 4 (Homo sapiens) (UniProt P11802). To be noted: at 0.1 µM.
Cyclin-dependent kinase 4 (Homo sapiens), sequence (P11802 whole entry): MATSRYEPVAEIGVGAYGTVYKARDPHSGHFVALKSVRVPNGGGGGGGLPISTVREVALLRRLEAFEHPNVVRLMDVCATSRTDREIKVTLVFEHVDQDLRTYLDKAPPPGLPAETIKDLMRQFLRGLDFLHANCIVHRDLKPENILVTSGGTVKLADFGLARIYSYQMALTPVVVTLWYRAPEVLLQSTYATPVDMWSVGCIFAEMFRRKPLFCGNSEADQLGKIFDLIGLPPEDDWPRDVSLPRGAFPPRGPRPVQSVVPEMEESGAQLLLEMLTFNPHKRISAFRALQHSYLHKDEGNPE
Assay [13] shares this target. Particulars: at 1 µM.
Assay [14] deals with Cyclin-dependent kinase 5 (Homo sapiens) (UniProt Q00535). To be noted: at 0.1 µM.
Cyclin-dependent kinase 5 (Homo sapiens), sequence (Q00535 whole entry, looked up): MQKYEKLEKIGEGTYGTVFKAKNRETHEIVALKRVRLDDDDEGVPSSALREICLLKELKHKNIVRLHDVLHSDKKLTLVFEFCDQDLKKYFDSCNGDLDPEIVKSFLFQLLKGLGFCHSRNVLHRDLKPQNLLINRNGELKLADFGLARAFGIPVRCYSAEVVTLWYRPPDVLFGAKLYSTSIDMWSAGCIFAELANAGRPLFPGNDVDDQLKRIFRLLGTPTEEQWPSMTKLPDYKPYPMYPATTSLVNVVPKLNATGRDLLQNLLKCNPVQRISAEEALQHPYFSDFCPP
Assay [15] has the same target. To be noted: at 1 µM.
The target in assay [16] is Cyclin-dependent kinase 6 (Homo sapiens) (UniProt Q00534). Particulars: at 0.1 µM.
Cyclin-dependent kinase 6 (Homo sapiens), sequence (Q00534 whole entry): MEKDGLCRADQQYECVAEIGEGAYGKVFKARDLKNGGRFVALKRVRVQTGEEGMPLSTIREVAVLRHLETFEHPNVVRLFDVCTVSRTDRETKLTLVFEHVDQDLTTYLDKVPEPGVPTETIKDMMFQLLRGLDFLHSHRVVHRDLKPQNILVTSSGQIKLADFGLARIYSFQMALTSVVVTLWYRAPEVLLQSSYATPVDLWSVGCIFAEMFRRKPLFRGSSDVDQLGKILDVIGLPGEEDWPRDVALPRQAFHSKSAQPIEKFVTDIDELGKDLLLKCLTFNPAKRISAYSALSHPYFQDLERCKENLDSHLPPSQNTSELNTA
For assay [17] the target is unchanged. Particulars: at 1 µM.
In assay [18] the target is Dual specificity protein kinase CLK2 (Homo sapiens) (UniProt P49760). Particulars: at 0.1 µM.
Dual specificity protein kinase CLK2 (Homo sapiens), sequence (P49760 whole entry, looked up): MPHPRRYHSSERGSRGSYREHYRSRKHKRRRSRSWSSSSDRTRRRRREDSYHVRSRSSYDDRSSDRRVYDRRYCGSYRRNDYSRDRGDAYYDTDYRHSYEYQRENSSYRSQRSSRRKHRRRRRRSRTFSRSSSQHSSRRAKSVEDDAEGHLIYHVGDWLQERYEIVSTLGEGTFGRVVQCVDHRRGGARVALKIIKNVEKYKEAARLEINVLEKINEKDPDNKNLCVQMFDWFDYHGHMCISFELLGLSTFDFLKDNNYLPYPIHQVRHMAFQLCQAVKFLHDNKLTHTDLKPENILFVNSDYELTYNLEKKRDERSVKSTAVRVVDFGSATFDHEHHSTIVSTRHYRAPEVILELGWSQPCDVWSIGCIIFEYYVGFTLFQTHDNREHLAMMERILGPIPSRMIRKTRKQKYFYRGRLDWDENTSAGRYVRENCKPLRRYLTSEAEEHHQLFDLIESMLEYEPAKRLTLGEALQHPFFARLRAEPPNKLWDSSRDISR
For assay [19] the target is unchanged. To be noted: at 1 µM.
Assay [20] has as its target Dual specificity protein kinase CLK3 (Homo sapiens) (UniProt P49761). To be noted: at 0.1 µM.

Casein kinase I isoform gamma-2 (Homo sapiens), sequence (P78368 whole entry, looked up, canonical isoform): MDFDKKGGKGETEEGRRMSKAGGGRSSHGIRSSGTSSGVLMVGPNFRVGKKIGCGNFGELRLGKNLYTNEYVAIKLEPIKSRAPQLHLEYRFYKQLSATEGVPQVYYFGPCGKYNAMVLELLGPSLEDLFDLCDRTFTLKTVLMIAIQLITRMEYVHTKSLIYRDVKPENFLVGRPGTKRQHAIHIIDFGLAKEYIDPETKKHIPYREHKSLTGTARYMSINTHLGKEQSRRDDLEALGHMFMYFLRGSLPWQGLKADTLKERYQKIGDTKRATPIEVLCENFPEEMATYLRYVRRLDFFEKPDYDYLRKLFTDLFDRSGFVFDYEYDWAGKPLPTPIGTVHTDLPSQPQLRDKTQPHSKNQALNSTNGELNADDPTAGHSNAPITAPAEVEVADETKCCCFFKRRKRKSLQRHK
Casein kinase I isoform gamma-3 (Homo sapiens), sequence (Q9Y6M4 whole entry, looked up, canonical isoform): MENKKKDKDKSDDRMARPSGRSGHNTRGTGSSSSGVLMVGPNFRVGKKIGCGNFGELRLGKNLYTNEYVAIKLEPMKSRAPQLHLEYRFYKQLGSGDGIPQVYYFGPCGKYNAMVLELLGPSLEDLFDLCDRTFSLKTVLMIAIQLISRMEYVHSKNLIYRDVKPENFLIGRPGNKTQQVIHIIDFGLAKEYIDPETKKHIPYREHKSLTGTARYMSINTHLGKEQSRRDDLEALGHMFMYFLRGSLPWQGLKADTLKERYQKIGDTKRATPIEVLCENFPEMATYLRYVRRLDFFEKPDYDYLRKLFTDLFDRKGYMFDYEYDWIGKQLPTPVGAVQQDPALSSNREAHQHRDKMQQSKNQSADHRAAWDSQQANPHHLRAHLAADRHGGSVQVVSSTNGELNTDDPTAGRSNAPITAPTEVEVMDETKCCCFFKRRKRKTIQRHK
Dual specificity protein kinase CLK3 (Homo sapiens), sequence (P49761 whole entry, looked up): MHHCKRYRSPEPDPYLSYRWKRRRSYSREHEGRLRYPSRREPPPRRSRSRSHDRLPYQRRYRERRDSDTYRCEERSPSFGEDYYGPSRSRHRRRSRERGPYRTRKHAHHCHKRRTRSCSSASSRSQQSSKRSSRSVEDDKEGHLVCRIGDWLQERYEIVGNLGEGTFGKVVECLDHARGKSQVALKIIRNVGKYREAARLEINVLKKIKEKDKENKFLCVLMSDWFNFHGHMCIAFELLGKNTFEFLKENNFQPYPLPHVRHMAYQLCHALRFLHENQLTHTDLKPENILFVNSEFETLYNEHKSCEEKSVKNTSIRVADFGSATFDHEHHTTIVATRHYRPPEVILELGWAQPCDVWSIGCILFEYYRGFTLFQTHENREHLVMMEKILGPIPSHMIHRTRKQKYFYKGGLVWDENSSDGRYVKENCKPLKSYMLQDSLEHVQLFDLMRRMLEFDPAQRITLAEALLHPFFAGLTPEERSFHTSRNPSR

On to `O=C(O[C@H]1CN[C@H](C#Cc2cc3ncnc(Nc4ccc(Cc5ccccc5)cc4)c3s2)C1)N1CCOCC1`, for which the inhibition in [1] was found to be 2.93%; in [2] it was 2.83%; in assay [3], 0.75%; in [4] it was 0.31%; in assay [5], 1.96%; in assay [6], 0.69%. Also, the inhibition was 0.19% in assay [7]; 1.15% in [8]; 1.72% in assay [9]; -2.04% in assay [10]; -1.05% in assay [11]; 0.77% in [12]. Further, the inhibition is 1.9% in assay [13]; 0.05% in assay [14]; 1.12% in assay [15]; -3.24% in [16]; -1.41% in assay [17]; 0.36% in [18]. The inhibition in assay [19] was -0.46%; in assay [20], 0.27%.

For the molecule `NS(=O)(=O)c1ccc(Nc2ncc(-c3ccccc3)o2)cc1`, the inhibition in [1] was 4.34%; in assay [2] it was 3.53%; in [3], 3.96%; in assay [4], 19.7%; in assay [5], 66.2%; in assay [6], 48.2%. The inhibition was found to be 109% in assay [7]; 56.2% in [8]; 86.8% in assay [9]; 44.6% in assay [10]; 77.2% in assay [11]; 9.25% in assay [12]. For the same molecule, the inhibition in assay [13] turned out to be 26.5%; in assay [14] it was 23.8%; in assay [15] it was 70.3%; in assay [16] it was 13.1%; in [17] it was 48.6%; in assay [18], 1.81%. Further, the values for the inhibition in assay [19] and in [20] were 1.67% and 2.28%, respectively.

For `O=S(=O)(CCNCc1ccc(-c2ccc3ncnc(Nc4ccc(OCc5cccc(F)c5)c(Cl)c4)c3c2)o1)c1ccccc1`, the inhibition in assay [1] turned out to be 5.75%; in assay [2], 4.59%; in assay [3], 5.14%; in assay [4], 0.29%; in assay [5], 1.65%; in assay [6], 2.32%. The inhibition is 2.63% in assay [7]; 3.6% in assay [8]; 5.45% in [9]; 0.01% in assay [10]; -1.98% in assay [11]; 4.84% in [12]. The inhibition was found to be 5.57% in assay [13]; 0.05% in assay [14]; 1.21% in assay [15]; 0.74% in [16]; 2.65% in assay [17]; 0.01% in assay [18]. Besides, the inhibition in assay [19] was found to be 1.31%; in assay [20] it was 0.95%.

For the molecule `CNC(=O)c1cccc(C#Cc2cncnc2Nc2ccc(OCc3cccc(F)c3)c(Cl)c2)c1`, the inhibition in assay [1] was 1.26%; in assay [2] it was 2.38%; in [3], 0.88%; in [4] it was 0.46%; in [5] it was 2.85%; in [6], -0.2%. Besides, the inhibition stood at 6.57% in assay [7]; 4.58% in [8]; 4.27% in [9]; 2.79% in [10]; 3.72% in assay [11]; 2.35% in assay [12]. In addition, the inhibition in assay [13] came to 3.08%; in assay [14], 1.3%; in assay [15] it was 2.33%; in assay [16], 4.83%; in assay [17], 1.6%; in assay [18] it was 0.38%. Moreover, the inhibition in [19] is 2.72%; in assay [20] it was -0.87%.

Take `CC(=O)NCc1cccc(C#Cc2cncnc2Nc2ccc(OCc3cccc(F)c3)c(Cl)c2)c1`: the inhibition was 0.99% in assay [1]; -1.04% in assay [2]; -0.37% in [3]; 0.28% in assay [4]; 2.88% in assay [5]; 1.01% in assay [6]. Further, the inhibition in assay [7] was -3.16%; in assay [8] it was 1.24%; in [9] it was 3.29%; in assay [10], 1.84%; in assay [11], -1.44%; in assay [12], 1.51%. For the same molecule, the inhibition in assay [13] was 5.22%; in [14] it was 1.7%; in assay [15], 5.29%; in assay [16], -2.35%; in assay [17], 5.05%; in assay [18], 1%. Also, the inhibition is -0.78% in [19] and 0.32% in assay [20].

For `CCn1cc(-c2ccnc3[nH]ccc23)c(-c2cccc(NC(=O)Nc3ccc(OCc4ccccc4)cc3)c2)n1`, the inhibition in assay [1] was 1.8%; in [2], -0.46%; in assay [3], 0.79%; in assay [4] it was 0.04%; in assay [5] it was 0.38%; in assay [6] it was -0.95%. Also, the inhibition in [7] is -1.61%; in assay [8], -0.54%; in [9], -2.22%; in assay [10] it was 0.47%; in [11], -2.23%; in assay [12], 1.32%. Also, the inhibition in assay [13] is -0.47%; in assay [14], -0.05%; in assay [15], -0.93%; in [16], -2.8%; in assay [17], -4.5%; in assay [18], -0.56%. Besides, the inhibition in assay [19] was -2.09%; in assay [20], -0.94%.

Regarding `Fc1ccc(-c2nn3ncccc3c2-c2ccnc(Nc3ccc4c(c3)OCCO4)n2)cc1`, the inhibition in assay [1] was 61.6%; in assay [2] it was 23.9%; in assay [3] it was 76.1%; in assay [4], 0.14%; in [5], 0.65%; in assay [6], 1.25%. Besides, the inhibition in assay [7] was 3.7%; in assay [8], 2.71%; in [9], 2.76%; in [10], 3.59%; in assay [11], -2.65%; in assay [12] it was 1.89%. Also, the inhibition in assay [13] was 1.86%; in assay [14], 0.45%; in assay [15], 0.21%; in assay [16], -2.15%; in assay [17], 2.72%; in assay [18] it was 1.15%. Further, the inhibition in assay [19] turned out to be 1.21%; in [20], 1.15%.

With `COc1cccc(-n2ncc3c(N/N=C/c4ccc(F)cc4)ncnc32)c1`, the inhibition was found to be 4.65% in assay [1]; 3.39% in [2]; 3.4% in [3]; 9.55% in assay [4]; 35.5% in [5]; 10.1% in assay [6]. In addition, the inhibition in assay [7] came to 48.5%; in assay [8], 5.86%; in assay [9], 15.5%; in assay [10] it was 3.62%; in [11], 4.95%; in [12], 6.67%. Also, the inhibition in assay [13] was found to be 17.3%; in assay [14] it was 9.38%; in assay [15], 32.8%; in [16], 7.13%; in [17], 16.8%; in [18], 2.52%. Also, the inhibition in assay [19] was 4.42%; in assay [20], 3.03%.

For `c1ccc(-c2nc3n(c2-c2ccc4c(c2)OCO4)CCC3)nc1`, the inhibition was found to be 1.81% in [1]; 0.57% in assay [2]; 4.18% in [3]; 0.17% in [4]; 1.42% in [5]; 1.58% in assay [6]. Also, the inhibition is -5.6% in assay [7]; 2.41% in assay [8]; 3.84% in assay [9]; 2.37% in [10]; 0.43% in assay [11]; 2.02% in [12]. For the same molecule, the inhibition in assay [13] was 2.7%; in assay [14], 0.64%; in assay [15], 1.86%; in assay [16], -1.72%; in assay [17] it was 3.55%; in assay [18], 0.44%. Also, the inhibition in assay [19] was -1.18%; in [20], 3.62%.

For the molecule `COC(=O)Nc1nc2ccc(S(=O)(=O)c3ccc(NC(=O)Nc4cc(C(F)(F)F)ccc4F)cc3)cc2[nH]1`, the inhibition is 2.81% in assay [1]; 2.17% in assay [2]; 2.25% in [3]; 0.69% in assay [4]; 2.29% in [5]; 1.37% in assay [6]. Further, the inhibition in [7] was 4.57%; in [8], 3.44%; in assay [9] it was 3.85%; in assay [10] it was 3.5%; in assay [11], -2.43%; in assay [12] it was 2.72%. Besides, the inhibition came to 4.04% in assay [13]; 1.61% in assay [14]; 2.38% in [15]; 0.21% in [16]; 2.9% in [17]; 0.38% in assay [18]. Moreover, the inhibition in [19] is 1.96%; in [20], 0.87%.

For the molecule `CCCN(CCS(C)(=O)=O)Cc1ccc(-c2ccc3ncnc(Nc4ccc(OCc5cccc(F)c5)c(Cl)c4)c3c2)o1`, the inhibition in assay [1] was 3.18%; in assay [2], -1.08%; in assay [3], 1.11%; in assay [4], 2.23%; in [5], 8.04%; in [6], 0.78%. Moreover, the inhibition in assay [7] is -1.6%; in assay [8], 1.97%; in assay [9] it was 7%; in assay [10] it was 0.67%; in assay [11] it was -1.26%; in assay [12] it was 1.25%. For the same molecule, the inhibition amounted to 5.06% in assay [13]; 2.08% in [14]; 6.83% in assay [15]; 1.99% in [16]; 7% in assay [17]; 1.46% in [18]. Moreover, the inhibition in assay [19] is 0.75%; in assay [20] it was 1.51%.

As to `N#Cc1c(NC(=O)CN2CCOCC2)sc2c1CCCC2`, the inhibition stood at 6.04% in [1]; 4.84% in assay [2]; 6.07% in assay [3]; 4.8% in [4]; 4.23% in assay [5]; 3.4% in assay [6]. In addition, the inhibition in assay [7] came out at 4.28%; in assay [8], 6.96%; in assay [9], 8.06%; in [10], 5.84%; in assay [11], 0.79%; in assay [12], 6.39%. Moreover, the inhibition was 5.4% in assay [13]; 4.75% in [14]; 5.34% in [15]; 5.33% in [16]; 7.63% in assay [17]; 1.09% in assay [18]. For the same molecule, the inhibition in assay [19] turned out to be 2.7%; in assay [20], 4.98%.

Turning to `CS(=O)(=O)CCNCc1ccc(-c2ccc3ncnc(Nc4ccc(OCc5ccccc5)c(C(F)(F)F)c4)c3c2)o1`, the inhibition in assay [1] was determined as 4.2%; in assay [2] it was 3.19%; in assay [3], 2.56%; in [4] it was 0.28%; in assay [5] it was 1.7%; in assay [6] it was 6.22%. In addition, the inhibition in assay [7] was 8.37%; in [8], 2.59%; in assay [9], 4.6%; in assay [10], 0.51%; in assay [11], -3.61%; in assay [12] it was 2.38%. Besides, the inhibition in assay [13] is 3.96%; in assay [14], 0.23%; in assay [15], 1.58%; in assay [16], -1.88%; in assay [17] it was -4.19%; in assay [18], 0.79%. Besides, the inhibition is -2.13% in assay [19] and 0.57% in assay [20].
